Active and inactive are the calls of the source. Where a call stands in place of a potency, no number is given. Calls follow the shape of the dose curve; as a rule, active = well fitted activation curve with a large enough effect in the repeat runs; inconclusive = weak or mixed curves; inactive = flat fitted curve, though single readings scatter.
experiment: A CellTox Green Cytotoxicity Assay to monitor cytotoxicity in HepG2 cells - 0 hour (AID 1224882); conditions: CellTox Green fluorescence; series mostly up to 76.8 µM; also: nearly all actives have a fitted effect of over 35% in size
From the text: National Center for Advancing Translational Sciences [NCATS]
NIH Chemical Genomics Center [NCGC]
U.S. Environmental Protection Agency [EPA]
National Institutes of Environmental Health Sciences [NIEHS]
National Toxicology Program [NTP]
Cell-based models are critical for drug discovery. Determining the natural cytotoxic effects resulting from test compounds is an essential research activity. A CellTox Green Cytotoxicity Assay to monitor cytotoxicity in real time of continues cell culture during 40 hours of the compound treatment was used to screen Tox21 10K library compounds in HepG2 cells. CellTox Green Cytotoxicity Assay is a nonlytic, homogeneous, biofluorescent method to measure cytotoxicity in cell culture after experimental manipulation. The assay system uses a proprietary asymmetric cyanine dye that is excluded from viable cells but preferentially stains the dead cell's DNA. […] Viable cells produce no appreciable increases in fluorescence. Therefore, the fluorescence signal produced by the binding interaction with dead cell DNA is proportional to cytotoxicity.
The mixture of HepG2 cell suspension and reagents were dispensed at 600cells/6 ul/well in 1536-well tissue culture treated black solid bottom plates using a Multidrop dispenser. After the assay plates were incubated at a 37 C/5% CO2 incubator for 5 hours, 23 nL of compounds dissolved in DMSO, positive and negative controls was transferred to the assay plate by a pintool work station. The plates were incubated at 37 C for 40 hours. The fluorescence intensity were measured at 0h, 8h, 16h, 24h, 32h and 40h time points using ViewLux plate reader during compound treatment.

Compound	Potency
Clc1ccc(-c2ccccc2)cc1	inactive
O=C1c2ccccc2C(=O)C1C(=O)C(c1ccccc1)c1ccc(Cl)cc1 (stereo not given)	inactive
O=C1NCN(c2ccccc2)C12CCN(CC1COc3ccccc3O1)CC2 (stereo not given)	inactive
c1ccc2c(c1)[nH]c1cnccc12	inactive
COc1cc(N)c(Cl)cc1C(=O)NC1CN2CCC1CC2 (stereo not given)	inactive
CSCCCN=C=S	inactive
COc1cccc(C(=O)CCN[C@@H](C)[C@H](O)c2ccccc2)c1	inactive
CCCCCCCCCCBr	inactive
COc1ccc(/C(=C/C(=O)N2CCOCC2)c2ccc(Cl)cc2)cc1OC	inactive
CCN(CC)C(=S)[S-].CCN(CC)C(=S)[S-].[Zn+2]	inactive
CC(C)(c1ccc(O)c(-c2ccccc2)c1)c1ccc(O)c(-c2ccccc2)c1	inactive
ClC1=C(Cl)[C@]2(Cl)[C@@H]3[C@@H](Cl)[C@@H](Cl)C[C@@H]3[C@@]1(Cl)C2(Cl)Cl	inactive
Oc1ccccc1Br	inactive
Clc1ccc(CO/N=C(\Cn2ccnc2)c2ccc(Cl)cc2Cl)c(Cl)c1	inactive
Clc1ccc(C(c2ccc(Cl)cc2)C(Cl)(Cl)Cl)cc1	inactive
CCC(C)c1cc(C(C)(C)C)cc(-n2nc3ccccc3n2)c1O (stereo not given)	inactive
CC(C)OS(C)(=O)=O	inactive
CC(O)C#N (stereo not given)	inactive
N#CSCSC#N	inactive
CC(C)CCCCCOC(=O)c1ccccc1C(=O)OCCCCCC(C)C	inactive

Compound	Potency
COc1ccc(OC)c(CC(C)N)c1 (stereo not given)	inactive
N#CCCSCCC#N	inactive
Oc1c(Cl)c(Cl)cc(Cl)c1Cl	inactive
COC(=O)N(C(=O)N1COC2(C(=O)OC)Cc3cc(Cl)ccc3C2=N1)c1ccc(OC(F)(F)F)cc1 (stereo not given)	inactive
Cl/C=C\CCl	inactive
CC(C)C1CCC(Cc2ccc(Cl)cc2)C1(O)Cn1cncn1 (stereo not given)	inactive
Nc1ccc([N+](=O)[O-])cc1Cl	inactive
CC(=[OH+])/C=C(/C)[O-].CC(=[OH+])/C=C(\C)[O-].CC(=[OH+])/C=C(\C)[O-].[Fe]	inactive
CC1(C)C(/C=C(\Cl)C(F)(F)F)C1C(=O)OC(C#N)c1cccc(Oc2ccccc2)c1 (stereo not given)	inactive
COCC(=O)N(c1c(C)cccc1C)[C@H](C)C(=O)OC	inactive
N#Cc1ccccc1Cl	inactive
CCCCN(CCCC)C(=S)[S-].CCCCN(CCCC)C(=S)[S-].[Zn+2]	inactive
CCCCCCCCCCCCCCCC[n+]1ccccc1	inactive
[CH3][Hg][Cl]	inactive
CC(C)CC(C)N (stereo not given)	inactive
CN(C)c1ccc(N=Nc2ccccc2)cc1	inactive
CC(C)OC(=O)C(O)(c1ccc(Cl)cc1)c1ccc(Cl)cc1	inactive
CCCCCCCCCCCCCC[P+](CCCCCC)(CCCCCC)CCCCCC (tested in a mixture with another compound)	inactive
CCN	inactive
CC1(C)CC/C(=C/c2ccc(Cl)cc2)C1(O)Cn1cncn1 (stereo not given)	inactive
